Assay outcomes as filed in PubChem.
The full list was thinned out, with hits kept by preference.
12-LOX inh: ALOX12 (human) lipoxygenase inhibition; P18054; purified 12hLO, xylenol orange hydroperoxide absorbance; Potency, µM (titrated, usually from 108 µM), for the others: at the highest dose activity change, negative = inhibition, actives largely listed as inhibitors; 580,000 tested, 1.1% active; note: potency is the fitted concentration of half-maximal effect
Target sequence (P18054 whole entry, looked up): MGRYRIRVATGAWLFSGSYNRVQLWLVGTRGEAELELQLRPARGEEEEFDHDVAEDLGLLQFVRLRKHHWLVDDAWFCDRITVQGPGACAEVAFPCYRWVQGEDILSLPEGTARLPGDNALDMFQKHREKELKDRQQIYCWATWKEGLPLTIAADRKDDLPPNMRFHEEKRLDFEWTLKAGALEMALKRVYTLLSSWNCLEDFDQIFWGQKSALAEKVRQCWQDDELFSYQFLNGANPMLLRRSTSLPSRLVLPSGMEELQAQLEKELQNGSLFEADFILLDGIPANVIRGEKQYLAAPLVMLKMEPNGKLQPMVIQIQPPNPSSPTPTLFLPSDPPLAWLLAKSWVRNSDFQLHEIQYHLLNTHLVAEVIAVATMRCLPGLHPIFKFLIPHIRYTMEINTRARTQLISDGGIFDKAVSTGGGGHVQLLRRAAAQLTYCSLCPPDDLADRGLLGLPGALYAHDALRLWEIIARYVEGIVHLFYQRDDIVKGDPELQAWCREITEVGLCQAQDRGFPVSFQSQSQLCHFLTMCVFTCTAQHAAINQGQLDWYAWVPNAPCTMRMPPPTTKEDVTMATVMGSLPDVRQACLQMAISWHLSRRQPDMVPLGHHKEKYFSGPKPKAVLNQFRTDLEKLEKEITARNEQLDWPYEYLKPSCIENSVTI
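Purified human 12hLO at 150 nM in 25 mM Hepes, 0.01% Triton X-100, pH 7.0, preincubated 15 min at room temperature with compound. Reaction started with 40 uM arachidonic acid, 30 min at room temperature. Hydroperoxide measured by Fe-xylenol orange, 573/405 nm absorbance ratio.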
TDP1 cell noCPT: qHTS for Inhibitors of human tyrosyl-DNA phosphodiesterase 1 (TDP1): qHTS in cells in absence of CPT | Potency, µM (highest dose often 46.2 µM), for the others: at the top dose activity change, negative = growth inhibition, usual class: inhibitors | DT40 Tdp1-/- hTDP1 cells, no CPT, ATP luminescence, 48 h | 420,000 tested, 15% active | AID 686978, 2013; note: potency is the fitted concentration of half-maximal effect; nearly all actives have a fitted effect of over 55% in size
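Seeded 400 DT40-hTDP1 cells/well (vehicle DMSO, no 20 nM CPT); pinned compounds; ≥48 hr at 37 °C; CellTiter-Glo luminescence as viability measure.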
DT40 TDP1 CPT: growth inhibition of DT40 Tdp1-/-;hTDP1 cells with camptothecin (screen for TDP1 inhibitors) | 420,000 tested, 12% active | Potency, µM (titrated, usually from 46.2 µM), for the others: at the highest dose activity change, negative = growth inhibition, usual class: inhibitors | chicken DT40 Tdp1-/-;hTDP1 cells + 20 nM CPT, ATP luminescence, 48 h; note: potency is the fitted concentration of half-maximal effect; nearly all actives have a fitted effect of over 55% in size
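Cell growth measured by CellTiter-Glo luminescence after a minimum 48 h, 37 C compound exposure with 20 nM CPT in Tdp1-knockout DT40 cells stably expressing hTDP1, seeded 400/well; qHTS titration format.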
HT1080-NT tox: kills 2HG-producing HT-1080-NT fibrosarcoma cells; HT-1080-NT fibrosarcoma viability, CellTiter-Glo ATP luminescence, 48 h; Potency, µM (highest dose often 46.1 µM), inactives show at the highest dose activity, negative = less viability, most hits filed as cytotoxic; 360,000 tested, 1.6% active; AID 686970;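 note: NT is the 2HG producing partner of a matched IDH1 knockdown line; potency is the fitted concentration of half-maximal effect; 0% = DMSO-treated cells and -100% = media-only wells without cells; nearly all actives have a fitted effect of over 55% in size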
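Viability by CellTiter-Glo luminescence after 48 h compound exposure at 37C of HT-1080-NT cells (750/well, RPMI, 5% FBS). % activity scaled between DMSO wells and medium-only wells, then curve-fitted and categorized by curve class.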
IL-1B inflam inh: inflammasome signaling inhibition, IL-1 beta readout; THP-1 LPS/ATP IL-1B secretion, AlphaLISA, 16 h; stronger effect = lower value; activity change, % at 57.5 µM; 360,000 tested, 4.7% active; in the data active = activity change below about -50%; inconclusive = mostly about -30% to -49%
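THP-1 cells pretreated 1 hr with compounds (up to 57.5 uM final), then stimulated with LPS (250 ng/mL final) plus ATP (1.25 mM final); secreted IL-1B measured by AlphaLISA after 16 hr, decreased signal indicating inhibition.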
HT1080 IDH1KD tx: toxicity to HT-1080 IDH1 knockdown cells (counter line) | Potency, µM (titrated, usually from 46.1 µM), for the others: at the top dose activity, negative = toxicity, usual class: cytotoxic | HT-1080 IDH1 knockdown viability, ATP luminescence, 48 h | AID 686971 | 360,000 tested, 2% active;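 note: potency is the fitted concentration of half-maximal effect; 0% = DMSO wells and -100% = cell-free medium wells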
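Knockdown cells (IDH1KD HT-1080) received compounds 2 h after plating at 750 cells/well and were kept 48 h at 37 °C in 5% FBS RPMI. A CellTiter-Glo luminescence read gave % activity for curve fitting.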
Active calls of the source: *; [ ] = dose if it differs, or a comment. Unless noted, calls come from the whole dose curve; as a rule, active = well fitted curve in the direction sought with a large enough effect; inconclusive = small, poorly fitted or top-dose-only effect, or another doubt; inactive = no such curve, though single readings can be large; an effect the other way counts as inactive or inconclusive. Unless noted, % is set by controls: 0 for no effect and ±100 for the full control effect.

Screening COc1cccc(-c2cnc3c(NC=O)cc(-c4ccccc4)cn23)c1 returned 12-LOX inh -10%, TDP1 cell noCPT 5.2µM*, DT40 TDP1 CPT 5.2µM*, HT1080-NT tox 5.8µM*, IL-1B inflam inh 89 and HT1080 IDH1KD tx 2.6µM*.
C/C(=N/NC(=O)c1cc2ccccc2cc1O)C1C(=O)c2ccccc2C1=O was read as 12-LOX inh inconclusive, TDP1 cell noCPT -6%, DT40 TDP1 CPT -26%, HT1080-NT tox -22%, IL-1B inflam inh -18 and HT1080 IDH1KD tx inconclusive.
`CCCc1cc(=O)oc2c3c(cc(OCC(=O)NCCCn4ccnc4)c12)OC(C)(C)CC3` gave 12-LOX inh 22%, TDP1 cell noCPT 26µM*, DT40 TDP1 CPT 16µM*, HT1080-NT tox -12%, IL-1B inflam inh 0 and HT1080 IDH1KD tx -9%.
CC(C)c1noc(-c2cn(C3CCN(C(=O)c4ccc(Cl)s4)C3)nn2)n1 (stereo not drawn) was read as 12-LOX inh -6%.
NC(=O)c1cc(-c2csc(-c3cccnc3)n2)ccc1O was read as 12-LOX inh inconclusive, TDP1 cell noCPT 13µM*, DT40 TDP1 CPT -23%, HT1080-NT tox -1%, IL-1B inflam inh inconclusive and HT1080 IDH1KD tx -10%.
COc1cccc(-c2cc(NC=O)c3ncc(-c4ccc(F)c(Cl)c4)n3c2)c1 was read as 12-LOX inh -29%, TDP1 cell noCPT inconclusive, DT40 TDP1 CPT inconclusive, HT1080-NT tox -6%, IL-1B inflam inh inconclusive and HT1080 IDH1KD tx -2%.
Screening O=C(CCc1nc(C2CCCN2C(=O)CC2CCCC2)no1)NCc1ccccc1 (stereo not drawn) returned 12-LOX inh 14%.
For O=C(Nc1cccc(Cl)c1)c1nc[nH]c1C(=O)Nc1ccccc1F the results were 12-LOX inh 28%, TDP1 cell noCPT 7.3µM*, DT40 TDP1 CPT 4.1µM*, HT1080-NT tox 17%, IL-1B inflam inh 11 and HT1080 IDH1KD tx 12%.
For CC(C)(C)NCCOCCOc1ccc(Cl)cc1C(C)(C)C the results were 12-LOX inh inconclusive, TDP1 cell noCPT inconclusive, DT40 TDP1 CPT inconclusive, HT1080-NT tox -9%, IL-1B inflam inh -6 and HT1080 IDH1KD tx -21%.
`CCN1CCN(c2ccc(NC(=O)COc3ccc(Cl)cc3C)cc2)CC1` gave 12-LOX inh inconclusive, TDP1 cell noCPT inconclusive, DT40 TDP1 CPT 18µM*, HT1080-NT tox -1%[9.24 µM], IL-1B inflam inh -11 and HT1080 IDH1KD tx 12%.
`Cc1c(C(=O)NCc2ccccc2C(F)(F)F)sc(=O)n1Cc1ccc(S(=O)(=O)N(C)C)cc1` gave 12-LOX inh 0%, TDP1 cell noCPT 21µM*, DT40 TDP1 CPT inconclusive, HT1080-NT tox -10%, IL-1B inflam inh -20 and HT1080 IDH1KD tx -24%.
`COC(=O)C1CN(Cc2cn(Cc3ccc(F)cc3)nn2)CCS(=O)(=O)N1Cc1ccc(C)cc1` (stereo not drawn) gave 12-LOX inh 15%.
COc1ccccc1NC(=O)CN(c1ccc([N+](=O)[O-])cc1)S(=O)(=O)c1ccccc1 was read as 12-LOX inh -13%, TDP1 cell noCPT -20%, DT40 TDP1 CPT 11%, HT1080-NT tox 3%, IL-1B inflam inh 1 and HT1080 IDH1KD tx -4%.
COCCCn1c(SCc2cccc(C(F)(F)F)c2)nc2cc(OC)c(OC)cc2c1=N was read as 12-LOX inh inconclusive, TDP1 cell noCPT -22%, DT40 TDP1 CPT inconclusive, HT1080-NT tox 3%, IL-1B inflam inh -10 and HT1080 IDH1KD tx 8%.
CCOC(=O)c1c(NC(=O)CC2Sc3ccc(C(F)(F)F)cc3NC2=O)sc(C)c1C (stereo not drawn) was read as 12-LOX inh -4%, TDP1 cell noCPT inconclusive, DT40 TDP1 CPT inconclusive, HT1080-NT tox 8%, IL-1B inflam inh 4 and HT1080 IDH1KD tx 24%.
For COCCNC(=O)c1ccc2c(=O)n(CCc3ccccc3)c(SCC(=O)CC(=O)OC)nc2c1 the results were 12-LOX inh -3%, TDP1 cell noCPT 21µM* and DT40 TDP1 CPT inconclusive.
`O=c1[nH]c2cc3c(cc2cc1CN(CCc1ccccc1)C(=S)NCCCN1CCOCC1)OCCO3` gave 12-LOX inh 1%, TDP1 cell noCPT 21µM*, DT40 TDP1 CPT inconclusive, HT1080-NT tox 10%, IL-1B inflam inh -11 and HT1080 IDH1KD tx 10%.
